{
  "source": "PubChem BioAssay (NCATS)",
  "note": "Results filed as inconclusive are left out. Activity calls are given as the source filed them. Calls follow the shape of the dose curve; as a rule, active = well fitted inhibition curve with a large enough effect; inconclusive = small, poorly fitted or top-dose-only effect; inactive = no such curve, though single readings can be large or run the other way.",
  "data": [
    {"assay": "NS1 protein of Zika virus - qHTS assay to identify small molecule inhibitors in human HEK 293 cells (AID 1347053);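 also: plate controls were infected untreated cells for no effect and uninfected cells for full effect; nearly all actives have a fitted effect of over 55% in size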", "details": "HEK293 ZIKV MR766 infection, NS1 TR-FRET, 24 h; series mostly up to 46.1 µM; activity change, negative = inhibition: at the top concentration", "description": "National Center for Advancing Translational Sciences [NCATS]\nJohns Hopkins University School of Medicine\nThe non-structural 1 (NS1) protein of zika virus is known to associate with the viral replication complex. This cell-based TR-FRET ZIKV NS-1 assay measures the increased NS-1 protein in human HEK 293 cells after a 24-hour Zika virus infection by a TR-FRET assay readout. A decrease in the Time-resolved fluorescence energy transfer (TR-FRET) signal in this assay by small molecule treatment indicates an inhibitory effect of the small molecule on the expression of Zika virus NS1 correlating with Zika virus replication.\nHEK 293 cells were cultured in EMEM (ATCC, Cat. # 30-2003) medium with 10% fetal bovine serum (GE healthcare Life Sciences, Cat. # SH30071.03), and 1% Pen/Strep (Gibco, Cat. # 15140-122). Cells were seeded in the assay plate and incubated at 37 C with 5% CO2 for 20 hours. Compounds were added to cells and incubated for one hour before addition of ZIKV MR766 strain solution to cells (MOI = 0.5). After an incubation at 37 C for 24 hours, the reagent mixture of TR-FRET ZIKV NS1 assay using two anti-ZIKV NS1 antibodies was added to assay plates. The TR-FRET signals in assay plates were measured using an Envision plate reader (PerkinElmer). Data were normalized by using the cell-containing wells without ZIKV as a negative control (0% NS-1) and wells containing ZIKV infected cells as a positive control (100% NS-1 level).", "values": [
      {"smiles": "c1ccc2occc2c1", "activity change, negative = inhibition": "-5.71% [at 92.8 µM] (inactive)"},
      {"smiles": "O=C(CCCl)NCCc1ccccc1", "activity change, negative = inhibition": "3.02% (inactive)"},
      {"smiles": "CCOC(=O)C(O)c1ccccc1", "note": "(stereo not given)", "activity change, negative = inhibition": "0.772% (inactive)"},
      {"smiles": "O=C(OCC(O)CO)c1ccccc1Nc1ccnc2c(C(F)(F)F)cccc12", "note": "(stereo not given)", "activity change, negative = inhibition": "-3.7% (inactive)"},
      {"smiles": "OCCCc1ccccc1", "activity change, negative = inhibition": "1.92% (inactive)"},
      {"smiles": "CN(C)C(=O)CNC(=O)Cc1ccccc1", "activity change, negative = inhibition": "-14.7% (inactive)"},
      {"smiles": "Cc1cccc(C)c1NC(=O)c1cc(S(N)(=O)=O)c(Cl)cc1O", "activity change, negative = inhibition": "12.4% (inactive)"},
      {"smiles": "CCS(=O)(=O)c1ccc(OC)c(C(=O)OC)c1", "activity change, negative = inhibition": "-8.29% (inactive)"},
      {"smiles": "O=c1[nH]c2ccccc2c(=O)n1CCCl", "activity change, negative = inhibition": "-18.6% (inactive)"},
      {"smiles": "O=C(OCC1(COC(=O)c2cccnc2)CCCC(COC(=O)c2cccnc2)(COC(=O)c2cccnc2)C1O)c1cccnc1", "activity change, negative = inhibition": "2.82% (inactive)"},
      {"smiles": "CN1CCC(N(Cc2cccs2)c2ccccc2)CC1", "activity change, negative = inhibition": "0.306% (inactive)"},
      {"smiles": "O=[N+]([O-])c1nccn1CO[C@@H](CO)[C@H](O)CO", "activity change, negative = inhibition": "-16.2% (inactive)"},
      {"smiles": "O=C(O)CCCC[C@@H]1SC[C@@H]2NC(=O)N[C@@H]21", "activity change, negative = inhibition": "-0.835% (inactive)"},
      {"smiles": "O=C(CCCl)NCc1ccccc1", "activity change, negative = inhibition": "3.42% (inactive)"},
      {"smiles": "COC(=O)c1c(Cl)c(Cl)c(C(=O)OC)c(Cl)c1Cl", "activity change, negative = inhibition": "-0.224% [at 92.8 µM] (inactive)"},
      {"smiles": "CCC(C(=O)OCCN1CCOC(c2ccccc2)C1C)c1ccccc1", "note": "(stereo not given)", "activity change, negative = inhibition": "-1.52% (inactive)"},
      {"smiles": "c1ccc(C(O[C@H]2CCCN(CCc3ccc4c(c3)OCO4)C2)c2ccccc2)cc1", "activity change, negative = inhibition": "0.136% (inactive)"},
      {"smiles": "Nc1c(I)cc(I)c(C(=O)N(CCC(=O)O)c2ccccc2)c1I", "activity change, negative = inhibition": "-3.46% (inactive)"},
      {"smiles": "Cc1ccc(O)cc1", "activity change, negative = inhibition": "3.19% (inactive)"},
      {"smiles": "CC(Oc1c(Cl)cccc1Cl)C1=NCCN1", "note": "(stereo not given)", "activity change, negative = inhibition": "-1.73% (inactive)"},
      {"smiles": "Nc1c[n+](N2CCOCC2)no1", "activity change, negative = inhibition": "4.48% (inactive)"},
      {"smiles": "CN(C(=O)C(Cl)Cl)c1ccc(OC(=O)c2ccco2)cc1", "activity change, negative = inhibition": "-10.9% (inactive)"},
      {"smiles": "C[C@@H]1CCC[C@H](C)N1CCCC(O)(c1ccccc1)c1ccccn1", "note": "(stereo not given in full)", "activity change, negative = inhibition": "4.37% (inactive)"},
      {"smiles": "CC(=O)c1cc2ccccc2s1", "activity change, negative = inhibition": "1.7% (inactive)"},
      {"smiles": "N=C(N)c1ccc(OCCCOc2ccc(C(=N)N)cc2)cc1", "activity change, negative = inhibition": "-1.4% (inactive)"},
      {"smiles": "CC(=O)OC[C@H]1O[C@@H](OC(C)=O)[C@H](OC(C)=O)[C@@H]1OC(C)=O", "activity change, negative = inhibition": "0.315% (inactive)"},
      {"smiles": "Cc1c(C)c2c(c(C)c1OC(=O)CCC(=O)OCCO)CC[C@@](C)(CCC[C@H](C)CCC[C@H](C)CCCC(C)C)O2", "activity change, negative = inhibition": "7.04% (inactive)"},
      {"smiles": "CCN1C(=O)c2ccccc2C1Nc1ccc(OCCN2CCCCC2)cc1", "note": "(stereo not given)", "activity change, negative = inhibition": "3.35% (inactive)"},
      {"smiles": "CO/N=C(/C(=O)N[C@@H]1C(=O)N2C(C(=O)O)=C(Cn3nnc(C)n3)CS[C@H]12)c1csc(N)n1", "activity change, negative = inhibition": "-6.73% (inactive)"},
      {"smiles": "CO/N=C(/C(=O)N[C@@H]1C(=O)N2C(C(=O)OCOC(=O)C(C)(C)C)=C(C)CS[C@H]12)c1csc(N)n1", "activity change, negative = inhibition": "-9.12% (inactive)"},
      {"smiles": "NCC(=O)O", "activity change, negative = inhibition": "-0.11% [at 20.1 µM] (inactive)"},
      {"smiles": "Nc1ccc2c(c1)CN1C(=O)c3ccccc3C1=N2", "activity change, negative = inhibition": "69.2% [at 20.1 µM] (inactive)"},
      {"smiles": "Cc1c(N)cccc1C(F)(F)F", "activity change, negative = inhibition": "-1.35% (inactive)"},
      {"smiles": "COc1ccc(/C(C)=C/C(=O)O)c(OC)c1", "activity change, negative = inhibition": "-8.08% (inactive)"},
      {"smiles": "Cn1cc(S(C)=O)c(=O)c2ccc(F)cc21", "note": "(stereo not given)", "activity change, negative = inhibition": "3.78% (inactive)"},
      {"smiles": "O=C1NC(c2ccccc2)(c2ccccc2)C(=O)N1COP(=O)(O)O", "activity change, negative = inhibition": "-0.839% (inactive)"},
      {"smiles": "CCCOc1ccc2c(c1)CC[C@@H]1[C@@H]2CC[C@]2(C)C(OC)CC[C@@H]12", "note": "(stereo not given in full)", "activity change, negative = inhibition": "0.385% (inactive)"},
      {"smiles": "NC(N)=NCCCCN=C(N)N", "activity change, negative = inhibition": "9.59% (inactive)"},
      {"smiles": "COC(=O)c1cc(S(N)(=O)=O)ccc1OC", "activity change, negative = inhibition": "7.43% (inactive)"},
      {"smiles": "Cn1cnc2c(NCc3ccccc3)nc(NCCO)nc21", "activity change, negative = inhibition": "-3.84% (inactive)"}
    ]}
  ]
}
